In all, about 5,500 compounds went through this assay and about 2,000 (36%) were called active. Roughly 18% stayed inconclusive and do not appear here. Cut-off read from the data, not from the text of the source: active = normalized growth mostly below about 0.91 (no sharp cut-off); inconclusive = no clear call, values can overlap the other calls; inactive = mostly above about 0.92. This is one part of the list.
Experiment: chemical genetic growth profiling, strain panel (AID 1159580);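 note: tested at 20 µM; growth read once vehicle control cultures reached saturation at 30 °C; 1 = growth at the plate median or of vehicle wells; lower values mean less growth of the strain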
Conditions: S. cerevisiae deletion strains, growth OD

Measured: normalized growth

CCOC(=O)c1c(C)c(Cl)c(O)c(Cl)c1O
active: locus YAL021C, strain ccr4, stronger effect = lower value 0.682 | locus YAL026C, strain drs2, stronger effect = lower value 0.469 | locus YAL030W, strain snc1, stronger effect = lower value 0.692 | locus YBL061C, strain skt5, stronger effect = lower value 0.637 | locus YBR009C, strain hhf1, stronger effect = lower value 0.407 | locus YBR023C, strain chs3, stronger effect = lower value 0.589 | locus YBR171W, strain sec66, stronger effect = lower value 0.619 | locus YBR231C, strain swc5, stronger effect = lower value 0.469 | locus YBR279W, strain paf1, stronger effect = lower value 0.686 | locus YCL011C, strain gbp2, stronger effect = lower value 0.499 | locus YCL016C, strain dcc1, stronger effect = lower value 0.495 | locus YCL061C, strain MRC1, stronger effect = lower value 0.408 | locus YCL069W, strain vba3, stronger effect = lower value 0.407 | locus YCR088W, strain abp1, stronger effect = lower value 0.517 | locus YDL005C, strain med2, stronger effect = lower value 0.76 | locus YDL040C, strain nat1, stronger effect = lower value 0.663 | locus YDR001C, strain nth1, stronger effect = lower value 0.516 | locus YDR069C, strain doa4, stronger effect = lower value 0.72 | locus YDR137W, strain rgp1, stronger effect = lower value 0.266 | locus YDR159W, strain sac3, stronger effect = lower value 0.459 | locus YDR195W, strain ref2 0.697 | locus YDR297W, strain sur2, stronger effect = lower value 0.677 | locus YDR334W, strain swr1, stronger effect = lower value 0.361 | locus YDR335W, strain msn5, stronger effect = lower value 0.517 | locus YDR392W, strain spt3, stronger effect = lower value 0.0936 | locus YEL003W, strain gim4, stronger effect = lower value 0.397 | locus YEL037C, strain rad23, stronger effect = lower value 0.666 | locus YEL061C, strain CIN8 (second series), stronger effect = lower value 0.171 | locus YER015W, strain faa2, stronger effect = lower value 0.652 | locus YER016W, strain bim1, stronger effect = lower value 0.559 | locus YER111C, strain swi4, stronger effect = lower value 0.189 | locus YER155C, strain BEM2 (second series), stronger effect = lower value 0.15 | locus YFR010W, strain ubp6, stronger effect = lower value 0.696 | locus YGL167C, strain pmr1, stronger effect = lower value 0.67 | locus YGL173C, strain kem1, stronger effect = lower value 0.512 | locus YGL227W, strain vid30, stronger effect = lower value 0.188 | locus YGL240W, strain doc1, stronger effect = lower value 0.375 | locus YGL253W, strain hxk2, stronger effect = lower value 0.254 | locus YHR013C, strain ard1, stronger effect = lower value 0.634 | locus YHR027C, strain rpn1, stronger effect = lower value 0.719 | locus YHR142W, strain chs7, stronger effect = lower value 0.245 | locus YJL092W, strain hpr5, stronger effect = lower value 0.456 | locus YJL095W, strain BCK1 (second series), stronger effect = lower value 0.292 | locus YJL115W, strain asf1, stronger effect = lower value 0.667 | locus YJL129C, strain trk1, stronger effect = lower value 0.261 | locus YJL154C, strain vps35, stronger effect = lower value 0.702 | locus YJL164C, strain tpk1, stronger effect = lower value 0.467 | locus YJL166W, strain qcr8, stronger effect = lower value 0.448 | locus YJL187C, strain SWE1, stronger effect = lower value 0.61 | locus YKL160W, strain elf1, stronger effect = lower value 0.454 | locus YKR026C, strain gcn3, stronger effect = lower value 0.697 | locus YKR091W, strain srl3, stronger effect = lower value 0.677 | locus YLL001W, strain dnm1, stronger effect = lower value 0.563 | locus YLL026W, stronger effect = lower value 0.436 | locus YLL041C, strain sdh2, stronger effect = lower value 0.635 | locus YLR027C, strain aat2, stronger effect = lower value 0.517 | locus YLR221C, strain rsa3, stronger effect = lower value 0.398 | locus YLR258W, strain gsy2, stronger effect = lower value 0.561 | locus YLR262C, strain YPT6 (second series), stronger effect = lower value 0.277 | locus YLR320W, strain mms22, stronger effect = lower value 0.27 | locus YLR342W, strain FKS1, stronger effect = lower value 0.369 | locus YLR357W, strain rsc2, stronger effect = lower value 0.64 | locus YLR370C, strain arc18, stronger effect = lower value 0.701 | locus YLR384C, strain iki3, stronger effect = lower value 0.681 | locus YML120C, strain ndi1, stronger effect = lower value 0.409 | locus YMR058W, strain fet3, stronger effect = lower value 0.429 | locus YMR125W, strain sto1, stronger effect = lower value 0.259 | locus YMR129W, stronger effect = lower value 0.651 | locus YMR205C, strain PFK2, stronger effect = lower value 0.283 | locus YMR231W, strain pep5, stronger effect = lower value 0.361 | locus YNL071W, strain lat1, stronger effect = lower value 0.127 | locus YNL209W, strain ssb2, stronger effect = lower value 0.753 | locus YNL248C, strain rpa49, stronger effect = lower value 0.645 | locus YNL322C, strain KRE1 (second series), stronger effect = lower value 0.783 | locus YNR049C, strain mso1, stronger effect = lower value 0.432 | locus YOR001W, strain rrp6, stronger effect = lower value 0.4 | locus YOR070C, strain gyp1, stronger effect = lower value 0.499 | locus YOR080W, strain dia2, stronger effect = lower value 0.701 | locus YOR083W, strain WHI5, stronger effect = lower value 0.608 | locus YOR106W, strain vam3, stronger effect = lower value 0.459 | locus YOR265W, strain rbl2, stronger effect = lower value 0.676 | locus YOR270C, strain vph1, stronger effect = lower value 0.214 | locus YOR290C, strain snf2, stronger effect = lower value 0.424 | locus YPL051W, strain arl3, stronger effect = lower value 0.414 | locus YPL078C, strain atp4, stronger effect = lower value 0.391 | locus YPL106C, strain sse1, stronger effect = lower value 0.568 | locus YPL240C, strain hsp82, stronger effect = lower value 0.492
